Shown are actives, neighbours in structure and some others; about 3.3% of the full set was active somewhere.
AmpC detergent – inhibitors of E. coli AmpC beta-lactamase with detergent | AmpC hydrolysis of nitrocefin, absorbance 480 nm, 0.01% Triton | Potency, µM (highest dose often 114 µM), for the others: at the highest dose activity change, negative = inhibition, actives largely listed as inhibitors | hit rate 0.041% among 370,000 | AID 485294;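 further: 0% = no-compound wells and -100% = no-enzyme wells; nearly all actives have a fitted effect of over 25% in size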
Target sequence (P00811 whole entry, looked up): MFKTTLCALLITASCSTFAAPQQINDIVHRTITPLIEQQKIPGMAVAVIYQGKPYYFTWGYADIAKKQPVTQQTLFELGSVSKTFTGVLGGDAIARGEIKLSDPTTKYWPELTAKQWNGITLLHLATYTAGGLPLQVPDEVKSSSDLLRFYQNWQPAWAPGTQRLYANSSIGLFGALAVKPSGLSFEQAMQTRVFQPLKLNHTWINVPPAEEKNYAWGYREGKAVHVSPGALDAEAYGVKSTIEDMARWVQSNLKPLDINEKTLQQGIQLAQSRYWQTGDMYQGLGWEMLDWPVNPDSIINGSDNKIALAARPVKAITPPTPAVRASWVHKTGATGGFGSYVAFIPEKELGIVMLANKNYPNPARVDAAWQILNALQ
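AmpC (5.3 nM in the dispensed reagent) in 20 mM phosphate pH 7.0 with 0.01% (detergent screen) or 0.0001% Triton X-100 was preincubated with compounds for 15 min at room temperature. Nitrocefin was then added from an 800 uM solution, and hydrolysis was followed at 480 nm.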
AmpC no deterg – inhibitors of E. coli AmpC beta-lactamase without detergent; Potency, µM (titrated, usually from 57.1 µM), for the others: at the top dose activity change, negative = inhibition, most hits filed as inhibitors; hit rate 0.52% among 330,000; AmpC nitrocefin hydrolysis, absorbance 480 nm, 0.0001% Triton;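 further: plate controls were no compound for no effect and no enzyme for full effect; nearly all actives have a fitted effect of over 20% in size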
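20 mM phosphate pH 7.0 + 0.01% (detergent screen) or 0.0001% Triton X-100; 5.3 nM AmpC reagent; cpd preinc 15 min RT; nitrocefin (800 uM stock) to start; A480 q20 s × 4 min; Activity was normalised to no-enzyme and no-compound control wells.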
Sm TGR block – S. mansoni TGR enzyme inhibition. Q962Y6. purified TGR, DTNB reduction, TNB absorbance 405 nm. Potency, µM (top dose mostly 114 µM), without a hit: top-dose activity change, negative = inhibition, most hits filed as inhibitors. hit rate 3% among 360,000. AID 485364; further: nearly all actives have a fitted effect of over 60% in size
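Kinetic colorimetric format: TGR-catalysed, NADPH-driven DTNB reduction monitored via TNB absorbance. Enzyme dispensed at 20 nM; compound exposure 15 min at room temperature before reaction start.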
Numbers without * were called inactive. The call rests on the fitted dose curve; in most records, active means well fitted curve in the direction sought with a large enough effect; inconclusive means small, poorly fitted or top-dose-only effect, or another doubt; inactive means no such curve, though single readings can be large; an effect the other way counts as inactive or inconclusive. Unless noted, on the % scale 0 is the no-effect control and ±100 the full control effect; potency means the concentration at half of the fitted maximal effect.

O=C(CNC(=O)c1ccc(Br)cc1)c1ccc(Br)cc1 was read as AmpC detergent -3%, AmpC no deterg -43% and Sm TGR block 8%.
Screening Cc1cc(C)c(S(=O)(=O)Nc2ccc(-c3ccc(N4CCCCCC4)nn3)cc2)c(C)c1 returned AmpC detergent 24% and Sm TGR block 6%.
Screening Cc1ccc(C)c(S(=O)(=O)NCC(c2ccco2)S(=O)(=O)c2ccc(F)cc2)c1 (configuration not stated) returned AmpC detergent 13% and Sm TGR block 0.35µM*.
Screening COC(=O)c1ccc(-n2c(CCC(=O)O)ccc2-c2ccccc2)cc1 returned AmpC detergent -1%, AmpC no deterg -20% and Sm TGR block 14µM*.
O=C1CCC(=O)N1CN(Cc1ccco1)CN1C(=O)CCC1=O was read as AmpC detergent -8%, AmpC no deterg -17% and Sm TGR block -29%.
Cc1ccc(OCC(=O)Nc2cccc(C(=O)OCc3cc(=O)n4nc(C)sc4n3)c2)cc1 was read as AmpC detergent 5% and Sm TGR block 3%.
`N#Cc1c(Cl)nsc1NN` gave AmpC detergent -3%, AmpC no deterg 1.4µM* and Sm TGR block -29%.
CC12CN3CC(C)(CN(C1)C3c1c[nH]c3ccccc13)C2=O (configuration not stated) was read as AmpC detergent -13% and AmpC no deterg -2%.
For CC(=O)OC(C#CCN1CCOCC1)c1ccccc1 (configuration not stated) the results were AmpC detergent 0% and Sm TGR block -17%.
Cc1ccccc1OCc1nc2ccccc2c(=O)n1/N=C/c1c[nH]c2ccccc12 was read as AmpC detergent inconclusive, AmpC no deterg -48% and Sm TGR block 6%.
`Cc1oc(-c2cccs2)nc1CS(=O)CC(=O)NC1CCCCCC1` (configuration not stated) gave AmpC detergent inconclusive, AmpC no deterg -13% and Sm TGR block 18µM*.
Cc1ccc(CNC(=O)CCC2CCCN(Cc3ccc4cccc(F)c4n3)C2)o1 (configuration not stated) was read as AmpC detergent 9%, AmpC no deterg 4% and Sm TGR block 40µM*.
COc1cc(S(=O)(=O)NCC(c2ccco2)N2CCCCC2)ccc1NC(C)=O (configuration not stated) was read as AmpC detergent 1%, AmpC no deterg -28% and Sm TGR block -12%.
For COC(=O)C1=C(C)N(CCc2ccc(OC)c(OC)c2)C(=O)/C1=C\c1ccc(O)cc1 the results were AmpC detergent -19%, AmpC no deterg -21% and Sm TGR block 28µM*.
`CC(C)CCN(Cc1ccco1)S(=O)(=O)c1ccc(-c2ccc(=O)[nH]n2)s1` gave AmpC detergent -4%, AmpC no deterg -1% and Sm TGR block -24%.
Screening Cc1ccc(-n2c(=O)c3oc4ccccc4c3n(Cc3ccccc3F)c2=O)cc1C returned AmpC detergent 7% and Sm TGR block 6%.
`O=C(CCNS(=O)(=O)c1ccc2c(c1)CCCC(=O)N2)Nc1cccc(Cl)c1` gave AmpC detergent 16% and Sm TGR block 4%.
`CCOC(=O)CSc1ncc(OC)c(=O)[nH]1` gave AmpC detergent 3%, AmpC no deterg inconclusive and Sm TGR block -6%.
Screening COc1cccc(NC(=O)Cn2cc(C(=O)C3CC3)c3ccccc32)c1 returned AmpC detergent inconclusive, AmpC no deterg 28µM* and Sm TGR block 0%.
c1nc(N2CCCC2)c2[nH]cnc2n1 was read as AmpC detergent inconclusive, AmpC no deterg -19% and Sm TGR block -7%.
`CCOC(=O)c1ccc2ncc(C(=O)OCC)c(NCCCN3CCOCC3)c2c1` gave AmpC detergent -13%, AmpC no deterg 122% and Sm TGR block inconclusive.
Screening CCSc1nnc(NC(=O)C(C(F)(F)F)C(F)(F)F)s1 returned AmpC detergent -2%, AmpC no deterg -32% and Sm TGR block 40µM*.
`Cc1cc(C(=O)COC(=O)c2ccc(NC(=O)CC#N)cc2)c(C)n1CCc1ccc(F)cc1` gave AmpC detergent -4%, AmpC no deterg -57% and Sm TGR block 0%.
Screening CC[N+](C)(C)CC/C=C1/c2ccccc2Sc2ccc(Cl)cc21 returned AmpC detergent 1%, AmpC no deterg 49% and Sm TGR block -27%.
`CCc1nc(N)c(C#N)c(-c2ccco2)c1C` gave AmpC detergent inconclusive, AmpC no deterg -20% and Sm TGR block 0%.
Screening CCOc1ccc(OCC)c(NC(=O)Cn2ncc3c4ccccc4n(Cc4ccccc4)c3c2=O)c1 returned AmpC detergent 17% and Sm TGR block -5%.
`O=C(NCCc1ccc(Cl)cc1)c1cc(-c2ccc(Cl)cc2)n[nH]1` gave AmpC detergent 5% and Sm TGR block 0%.
O=C1c2ccccc2C(=O)N1Cc1nc2ccccc2c(=O)n1Cc1ccco1 was read as AmpC detergent -12%, AmpC no deterg -11% and Sm TGR block 4%.
Screening COC(=O)c1ccccc1NC(=O)c1noc2c1CCC2 returned AmpC detergent inconclusive, AmpC no deterg -34% and Sm TGR block -22%.
For COc1ccc(Cl)cc1NC(=O)Cn1ncc2c3ccccc3n(Cc3ccccc3)c2c1=O the results were AmpC detergent 3% and Sm TGR block -9%.
For N#CC1=C(N)OC2=C(CC/C2=C\c2ccc(F)cc2)C1c1ccc(F)cc1 (configuration not stated) the results were AmpC detergent -13%, AmpC no deterg -39% and Sm TGR block 25µM*.
For C#CCNC(=O)C1=C[C@@H](C2CC2)C[C@@H](OCCCCO)O1 the results were AmpC detergent -4%, AmpC no deterg -3% and Sm TGR block inconclusive.
For COc1ccccc1N1CCN(C(=O)Cn2ncc3c2-c2cc(C)ccc2OC3)CC1 the results were AmpC detergent 7% and Sm TGR block 2%.
CCn1cc2nc(SCc3ccccc3Cl)n(Cc3ccc(OC)cc3)c(=O)c2n1 was read as AmpC detergent -3% and Sm TGR block 12%.
Cc1cccc(NC(c2cccc(Cl)c2)c2ccc3cccnc3c2O)n1 (configuration not stated) was read as AmpC detergent -5% and Sm TGR block 4.5µM*.
Screening CCc1cc2cc(C)ccc2nc1SCC(=O)N1CCN(C(=O)c2ccco2)CC1 returned AmpC detergent -7%, AmpC no deterg 132% and Sm TGR block inconclusive.
`COc1ccccc1N1C(=O)CC(Sc2ncccc2C(=O)O)C1=O` (configuration not stated) gave AmpC detergent -14%, AmpC no deterg 0% and Sm TGR block -21%.
`O=C(Nc1ccc(Cl)cc1)NC1CCCC1Cc1ccco1` (configuration not stated) gave AmpC detergent -2%, AmpC no deterg -35% and Sm TGR block 45µM*.
For Cc1ccc(C)c(NC(=O)CN2CCSc3ccc(S(=O)(=O)N4CCCC4)cc32)c1 the results were AmpC detergent 17% and Sm TGR block -4%.
O=C(O)c1ccccc1Nc1ccc([N+](=O)[O-])cc1C(=O)O was read as AmpC detergent 7%, AmpC no deterg -15% and Sm TGR block -14%.
